Screening data deposited in PubChem by National Center for Advancing Translational Sciences (NCATS).
G9a inh = blocks human histone lysine methyltransferase G9a; Q96KQ7; G9a H3K9 monomethylation, AlphaScreen, 2 h; Potency, µM (titrated, usually from 102 µM), for inactives: top-dose activity, negative = inhibition, usual class: inhibitors; 350,000 compounds, 8.8% hits; AID 504332; also: % is scaled to controls: 0 for no effect and ±100 for the full control effect; nearly all actives have a fitted effect of over 75% in size
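Signal arises when biotinylated H3K9 peptide, once monomethylated, bridges streptavidin donor and antibody-captured acceptor beads. Enzyme at 20 nM was preincubated 15 min with test compounds; peptide 500 nM and SAM 20 uM then reacted for 2 h.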
L3MBTL1 block = inhibitors of human L3MBTL1; Q9Y468; AlphaScreen L3MBTL1–H3K9me1 peptide binding; Potency, µM (highest dose often 57.1 µM), inactives show at the top dose activity, negative = inhibition, most hits filed as inhibitors; 230,000 compounds, 0.66% hits; AID 485360; also: % is scaled to controls: 0 for no effect and ±100 for the full control effect; nearly all actives have a fitted effect of over 60% in size
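AlphaScreen proximity signal between nickel-chelate acceptor and streptavidin donor beads (final 10 ug/mL) reports binding of 50 nM L3MBTL1 to 75 nM biotin-H3 K9me1 peptide; complex incubated with compounds 30 min at room temperature; cefsulodin titration as control.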
HP1b chromo inh = blocks HP1-beta chromodomain binding to methylated histone tails | P83916 | AlphaScreen HP1-beta / biotin-H3K9me3 peptide binding | Potency, µM (series often up to 114 µM), for inactives: at the highest dose activity change, negative = inhibition, actives largely listed as inhibitors | 390,000 compounds, 0.56% hits; also: nearly all actives have a fitted effect of over 70% in size
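Compound inhibition of the preformed complex between 50 nM HP1-beta and 50 nM biotinylated H3K9me3 peptide was read by AlphaScreen. Buffer was PBS pH 7.4 with 0.01% Tween-20. Incubations ran 30 min at room temperature, with 10 ug/mL donor/acceptor beads.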
JMJD2A Tudor inh = JMJD2A Tudor domain (human) inhibition; 390,000 compounds, 4.4% hits; AID 504339; AlphaScreen JMJD2A-Tudor / H3K4me3 peptide binding; Potency, µM (top dose mostly 114 µM), for the others: top-dose activity change, negative = inhibition, usual class: inhibitors; also: % is scaled to controls: 0 for no effect and ±100 for the full control effect; nearly all actives have a fitted effect of over 50% in size
Target sequence (O75164 whole entry, looked up, the tested form may be a part): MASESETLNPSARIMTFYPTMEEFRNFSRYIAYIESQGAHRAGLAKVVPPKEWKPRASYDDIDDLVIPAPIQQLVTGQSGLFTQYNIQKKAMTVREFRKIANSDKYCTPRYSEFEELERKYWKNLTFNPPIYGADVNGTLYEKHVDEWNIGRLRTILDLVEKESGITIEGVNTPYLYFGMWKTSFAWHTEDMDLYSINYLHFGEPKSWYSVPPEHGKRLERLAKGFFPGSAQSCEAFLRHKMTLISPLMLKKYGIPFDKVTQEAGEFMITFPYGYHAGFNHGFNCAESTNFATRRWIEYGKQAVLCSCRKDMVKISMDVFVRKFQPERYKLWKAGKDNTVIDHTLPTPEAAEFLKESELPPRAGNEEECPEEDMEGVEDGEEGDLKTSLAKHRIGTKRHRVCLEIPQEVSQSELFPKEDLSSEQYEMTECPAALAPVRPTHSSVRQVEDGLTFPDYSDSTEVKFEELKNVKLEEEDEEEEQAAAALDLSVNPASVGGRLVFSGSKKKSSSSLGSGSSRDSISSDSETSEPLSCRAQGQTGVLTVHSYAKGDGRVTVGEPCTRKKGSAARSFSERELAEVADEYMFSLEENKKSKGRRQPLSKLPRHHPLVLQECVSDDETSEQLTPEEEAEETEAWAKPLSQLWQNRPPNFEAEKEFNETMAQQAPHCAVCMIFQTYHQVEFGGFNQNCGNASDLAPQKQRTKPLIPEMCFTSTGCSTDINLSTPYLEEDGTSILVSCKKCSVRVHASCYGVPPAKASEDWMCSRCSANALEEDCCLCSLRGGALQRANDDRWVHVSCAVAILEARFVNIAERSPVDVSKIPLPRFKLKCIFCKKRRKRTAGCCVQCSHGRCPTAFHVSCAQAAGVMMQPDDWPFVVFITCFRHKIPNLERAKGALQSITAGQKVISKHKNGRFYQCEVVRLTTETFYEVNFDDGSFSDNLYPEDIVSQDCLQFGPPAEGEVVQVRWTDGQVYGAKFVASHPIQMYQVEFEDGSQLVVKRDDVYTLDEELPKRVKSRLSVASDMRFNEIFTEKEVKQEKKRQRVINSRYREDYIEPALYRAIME
BAZ2B block = BAZ2B (human) inhibition; AlphaScreen BAZ2B-H3K14Ac peptide displacement; 360,000 compounds, 4.4% hits; AID 504333; Potency, µM (top dose mostly 114 µM), for the others: at the highest dose activity change, negative = inhibition, most hits filed as inhibitors; also: % is scaled to controls: 0 for no effect and ±100 for the full control effect; nearly all actives have a fitted effect of over 60% in size
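AlphaScreen displacement: compounds (up to 110uM) incubated 30 min at room temperature with a preformed 50 nM BAZ2B/50 nM biotinylated H3K14Ac peptide complex in PBS pH 7.4 with Tween-20. Donor and acceptor beads at 10 ug/mL final added, 20 min light-protected before reading.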
Sfp inh = inhibitors of Bacillus subtilis Sfp phosphopantetheinyl transferase. Q9F4F7. Biochemical Sfp PPTase activity, qHTS. Potency, µM, inactives show largest response in the series, negative = inhibition, usual class: inhibitors. 310,000 compounds, 3.5% hits. AID 1490;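 also: the enzyme is Sfp with the accession as filed and its product quenches rhodamine fluorescence; 0% = enzyme reaction without inhibitor and -100% = no enzyme wells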
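Fluorescence-quenching assay: 15 nM Sfp-PPTase preincubated 15 min at room temperature with compound, then 5 uM rhodamine-CoA and 12.5 uM BHQ-2-labelled YbbR peptide added. Fluorescence (ex 525/em 598 nm) read at start and after 30 min; difference gives rate.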
Active calls of the source: *; ? = inconclusive; . = no result shown; [ ] = remark or other dose. Rows were chosen to be rich in hits. Some 12% of all compounds tested hit in one or more screens of this group. Calls follow the shape of the dose curve; as a rule, active = well fitted curve in the direction sought with a large enough effect; inconclusive = small, poorly fitted or top-dose-only effect, or another doubt; inactive = no such curve, though single readings can be large; an effect the other way counts as inactive or inconclusive. Potency is read from the fitted curve at half-maximal effect.

SMILES	G9a inh	L3MBTL1 block	HP1b chromo inh	JMJD2A Tudor inh	BAZ2B block	Sfp inh
O=C(CSc1ncnc2scc(-c3ccccc3)c12)N1CCN(Cc2ccc3c(c2)OCO3)CC1	45µM*	?	?	?	?	-17%
Cc1cccn2c(Nc3ccccc3)c(-c3ccc(N4CCOCC4)cc3)nc12	-27%[59 µM]	.	67%	-5%	19%	.
Cc1nc(-c2ccccc2)sc1C(=O)NN	?	17%	66%	-22%	-30%	10%
COc1cc2c(cc1OC)C1(Nc3c-2c(Cc2ccccc2)nn3-c2ccccc2)C(=O)Nc2ccccc21 (configuration not stated)	40µM*	.	-27%	?	50µM*	3%
O=C(c1ccc(Cl)cc1)C1C2C(=O)N(c3ccccc3)C(=O)C2C2CCCN21 (configuration not stated)	8.9µM*	-5%	65%	-14%[11.4 µM]	?	-24%
O=C(CNC(=O)c1ccc(F)cc1)OCc1cc(=O)n2ccsc2n1	11%[59 µM]	.	-5%	-16%	0%	.
CCCNC(=O)N1CCN(S(C)(=O)=O)CC1	40µM*	-1%	37%	-7%[11.4 µM]	-11%	-7%
CCN1CCN(c2cc3c(cc2F)c(=O)c(S(=O)(=O)c2cc(C)cc(C)c2)cn3CC)CC1	-7%[59 µM]	.	27%	-11%	-2%	.
O=C1NC(=O)[C@@]2(CCOc3ccc(F)cc32)N1	37%[59 µM]	.	.	.	.	-4%
CCCN(C(=O)COc1cc(=O)n(CC)c2ccccc12)c1ccc(C(C)C)cc1	-31%[59 µM]	.	21%	-28%	?	.
CC1(C)N([O-])C2=C(c3ccccc3C2=O)[N+](=O)C1(C)C	79µM*	.	-2%	-8%	13%	5%
COc1ccc(CNc2nc(-c3cccc(C#N)c3)nc3ccccc23)c(OC)c1	-45%[0.501 µM]	.	.	.	.	-13%
CCCCn1cc(S(=O)(=O)c2ccc(CC)cc2)c(=O)c2cc(F)c(N3CCCC(C)C3)cc21 (configuration not stated)	-13%[59 µM]	.	32%	-17%	4%	.
Cc1ccc2nc3sc(C(=O)N4CCCc5ccccc54)c(N)c3cc2c1	3.2µM*	1%	17%	-35%	4%	22%
CCOC(=O)c1c(S(=O)(=O)N2CCC(C(=O)Nc3cccc(C#N)c3)CC2)c(C)n(C)c1C	-5%[59 µM]	.	12%	-16%	-8%	.
CC1CCN(S(=O)(=O)c2ccc(Cl)cc2)CC1	13%[59 µM]	10%	33%	-4%	48%	-4%
COc1cc(/C=C2\SC(=O)N(Cc3ccc(F)cc3)C2=O)cc([N+](=O)[O-])c1O	.	?	16µM*	28µM*	8.9µM*	12%
O=C(CSc1nc2ccccc2[nH]1)Nc1ccc(F)c(F)c1	1%[59 µM]	.	11%	-17%	9%	-3%
COc1ccc(NC(=O)Nc2sc(=S)n(C)c2C)cc1	50µM*	-12%	-22%	-16%	-37%	20µM*
O[C@@H]1CO[C@H]2[C@@H]1OC[C@@H]2O	?	.	.	.	.	21%
CCCOc1ccc(C(=O)NNC(=S)NC(C)=O)cc1	?	2%	19%	28µM*	25%[57.1 µM]	?
O=C1/C(=C\c2ccc(Br)o2)SC(=Nc2ccccc2)N1c1ccccc1	40µM*	?	-32%	25µM*	8.9µM*	-16%
S=C(NCCc1ccccc1)NCc1cccc(Cl)c1	8.9µM*	.	37%	3%	?	-1%
O=C1/C(=C/c2ccccc2)SC(=S)N1C1CCS(=O)(=O)C1 (configuration not stated)	?	6%	11%	6%	-18%	-22%
CC(C)n1c(=S)[nH]c2cc(Cl)ccc21	10µM*	-23%	11%	?	?	79µM*
COc1cc(NC(=O)CCc2c(C)nc3c4c(C)cc(C)nc4nn3c2C)cc(OC)c1	?	.	-23%	?	-28%	.
